The text below walks through data of the supplement of paper PMC10849652.

Of roughly 7,900 targets only a part is listed; those with a hit were picked by preference. About 0.6% of all pairs of compound and target were hits. Values without a mark were called inactive.

Chain of UniProt P51812 (P51812 whole entry, looked up): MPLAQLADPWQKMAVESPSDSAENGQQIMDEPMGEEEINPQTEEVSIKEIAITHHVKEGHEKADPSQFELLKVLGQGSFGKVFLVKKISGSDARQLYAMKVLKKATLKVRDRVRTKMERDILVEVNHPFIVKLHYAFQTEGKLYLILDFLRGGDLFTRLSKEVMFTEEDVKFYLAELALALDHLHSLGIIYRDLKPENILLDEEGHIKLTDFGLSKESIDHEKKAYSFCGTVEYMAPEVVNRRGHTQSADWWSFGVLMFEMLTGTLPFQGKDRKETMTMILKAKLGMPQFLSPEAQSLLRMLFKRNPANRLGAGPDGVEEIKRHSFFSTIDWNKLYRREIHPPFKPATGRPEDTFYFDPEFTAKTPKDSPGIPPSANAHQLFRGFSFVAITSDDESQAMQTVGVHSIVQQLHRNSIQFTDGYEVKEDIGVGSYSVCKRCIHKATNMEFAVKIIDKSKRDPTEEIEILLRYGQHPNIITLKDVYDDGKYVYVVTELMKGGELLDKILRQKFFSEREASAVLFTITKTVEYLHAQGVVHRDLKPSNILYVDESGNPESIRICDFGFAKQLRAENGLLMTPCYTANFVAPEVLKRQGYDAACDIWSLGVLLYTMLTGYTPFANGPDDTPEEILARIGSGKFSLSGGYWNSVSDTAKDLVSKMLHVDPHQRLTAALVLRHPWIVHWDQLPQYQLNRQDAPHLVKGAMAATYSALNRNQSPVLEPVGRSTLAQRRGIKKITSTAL
Chain of UniProt Q9UKL0 (Q9UKL0 whole entry, looked up): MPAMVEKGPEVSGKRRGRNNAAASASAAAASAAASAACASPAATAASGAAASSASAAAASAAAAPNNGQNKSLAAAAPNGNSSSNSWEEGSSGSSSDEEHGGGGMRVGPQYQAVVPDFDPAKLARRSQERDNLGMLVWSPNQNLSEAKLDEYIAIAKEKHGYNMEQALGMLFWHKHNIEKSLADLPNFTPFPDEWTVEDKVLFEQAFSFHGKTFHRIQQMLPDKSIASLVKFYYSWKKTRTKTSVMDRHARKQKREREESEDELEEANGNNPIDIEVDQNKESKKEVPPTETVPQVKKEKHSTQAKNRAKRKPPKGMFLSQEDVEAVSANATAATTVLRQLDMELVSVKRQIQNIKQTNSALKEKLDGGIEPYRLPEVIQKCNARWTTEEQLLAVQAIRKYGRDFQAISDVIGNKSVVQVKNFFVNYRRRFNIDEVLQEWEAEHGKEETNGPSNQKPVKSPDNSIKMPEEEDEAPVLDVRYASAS
Chain of UniProt Q9NR46 (Q9NR46 whole entry, looked up): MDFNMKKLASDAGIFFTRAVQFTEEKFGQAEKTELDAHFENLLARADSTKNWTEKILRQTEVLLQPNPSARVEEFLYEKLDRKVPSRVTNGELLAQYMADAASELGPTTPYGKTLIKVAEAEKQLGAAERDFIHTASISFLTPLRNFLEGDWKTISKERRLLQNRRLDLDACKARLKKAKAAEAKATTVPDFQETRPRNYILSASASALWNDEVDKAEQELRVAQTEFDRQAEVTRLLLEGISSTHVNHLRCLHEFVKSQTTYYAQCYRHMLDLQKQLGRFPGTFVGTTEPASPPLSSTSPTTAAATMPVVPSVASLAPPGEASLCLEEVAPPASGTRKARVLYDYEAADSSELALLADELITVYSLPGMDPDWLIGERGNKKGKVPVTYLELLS
Chain of UniProt Q9UPN6 (Q9UPN6 whole entry, looked up): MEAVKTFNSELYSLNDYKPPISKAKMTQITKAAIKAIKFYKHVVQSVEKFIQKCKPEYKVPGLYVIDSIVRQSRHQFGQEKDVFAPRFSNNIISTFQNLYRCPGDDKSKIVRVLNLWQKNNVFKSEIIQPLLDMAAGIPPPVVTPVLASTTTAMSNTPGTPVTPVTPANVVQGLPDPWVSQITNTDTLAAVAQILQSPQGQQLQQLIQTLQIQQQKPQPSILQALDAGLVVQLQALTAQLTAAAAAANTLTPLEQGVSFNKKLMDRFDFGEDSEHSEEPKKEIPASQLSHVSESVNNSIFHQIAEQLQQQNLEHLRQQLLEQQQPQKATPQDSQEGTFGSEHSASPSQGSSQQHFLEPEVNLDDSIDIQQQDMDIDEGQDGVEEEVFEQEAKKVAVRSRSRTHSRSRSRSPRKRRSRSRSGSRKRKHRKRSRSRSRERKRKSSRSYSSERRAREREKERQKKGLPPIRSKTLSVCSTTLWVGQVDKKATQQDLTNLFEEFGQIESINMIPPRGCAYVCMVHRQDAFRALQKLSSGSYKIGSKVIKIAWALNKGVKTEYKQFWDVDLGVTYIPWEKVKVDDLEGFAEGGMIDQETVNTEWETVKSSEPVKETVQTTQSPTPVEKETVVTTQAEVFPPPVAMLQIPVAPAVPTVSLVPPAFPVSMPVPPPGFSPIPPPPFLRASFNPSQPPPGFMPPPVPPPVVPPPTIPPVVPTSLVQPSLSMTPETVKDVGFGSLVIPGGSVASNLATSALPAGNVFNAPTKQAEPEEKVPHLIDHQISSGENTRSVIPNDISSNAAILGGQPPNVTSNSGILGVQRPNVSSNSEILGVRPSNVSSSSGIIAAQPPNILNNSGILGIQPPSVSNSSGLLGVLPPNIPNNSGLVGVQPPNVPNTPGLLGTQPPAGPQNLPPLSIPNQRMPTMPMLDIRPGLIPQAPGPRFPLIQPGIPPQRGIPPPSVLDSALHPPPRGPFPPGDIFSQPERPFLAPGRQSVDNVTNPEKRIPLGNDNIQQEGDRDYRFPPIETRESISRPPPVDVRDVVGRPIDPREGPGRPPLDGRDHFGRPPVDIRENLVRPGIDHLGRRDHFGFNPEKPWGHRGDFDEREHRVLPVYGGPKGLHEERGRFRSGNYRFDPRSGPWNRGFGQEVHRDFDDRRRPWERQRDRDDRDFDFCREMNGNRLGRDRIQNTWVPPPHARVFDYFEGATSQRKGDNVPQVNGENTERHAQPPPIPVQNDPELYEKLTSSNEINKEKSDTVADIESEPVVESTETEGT
Chain of UniProt O94979 (O94979 whole entry, looked up): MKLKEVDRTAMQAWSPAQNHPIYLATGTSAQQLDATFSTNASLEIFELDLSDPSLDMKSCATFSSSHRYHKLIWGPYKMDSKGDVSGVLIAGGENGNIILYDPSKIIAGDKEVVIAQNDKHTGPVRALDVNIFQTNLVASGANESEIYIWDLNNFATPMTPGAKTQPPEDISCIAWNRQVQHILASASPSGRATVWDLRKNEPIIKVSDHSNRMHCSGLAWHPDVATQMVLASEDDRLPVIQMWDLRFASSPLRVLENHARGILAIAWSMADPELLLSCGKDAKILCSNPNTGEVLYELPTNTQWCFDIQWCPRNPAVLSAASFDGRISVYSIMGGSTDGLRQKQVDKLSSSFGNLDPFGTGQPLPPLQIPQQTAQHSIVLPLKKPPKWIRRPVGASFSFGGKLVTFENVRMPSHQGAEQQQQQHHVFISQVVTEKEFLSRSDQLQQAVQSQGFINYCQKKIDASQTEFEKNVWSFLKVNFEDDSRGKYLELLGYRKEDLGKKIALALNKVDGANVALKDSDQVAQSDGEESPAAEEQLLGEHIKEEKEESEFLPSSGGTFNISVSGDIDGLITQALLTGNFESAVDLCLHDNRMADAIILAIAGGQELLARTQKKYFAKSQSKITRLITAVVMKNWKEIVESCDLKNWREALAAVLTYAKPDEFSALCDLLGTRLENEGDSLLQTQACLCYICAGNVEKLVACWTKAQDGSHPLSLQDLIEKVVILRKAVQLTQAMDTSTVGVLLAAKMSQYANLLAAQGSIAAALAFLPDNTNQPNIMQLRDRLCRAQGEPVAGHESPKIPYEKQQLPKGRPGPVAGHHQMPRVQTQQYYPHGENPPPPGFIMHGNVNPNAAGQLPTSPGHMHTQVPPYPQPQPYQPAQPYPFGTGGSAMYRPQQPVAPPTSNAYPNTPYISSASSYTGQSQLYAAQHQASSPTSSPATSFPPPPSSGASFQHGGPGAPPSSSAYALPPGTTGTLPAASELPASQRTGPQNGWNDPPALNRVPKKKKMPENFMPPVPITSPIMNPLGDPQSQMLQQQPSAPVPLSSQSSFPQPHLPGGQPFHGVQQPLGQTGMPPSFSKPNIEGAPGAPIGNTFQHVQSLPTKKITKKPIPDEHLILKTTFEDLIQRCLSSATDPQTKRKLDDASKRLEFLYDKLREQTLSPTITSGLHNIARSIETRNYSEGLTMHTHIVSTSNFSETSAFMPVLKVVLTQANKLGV
Chain of UniProt Q6NUM9 (Q6NUM9 whole entry, looked up): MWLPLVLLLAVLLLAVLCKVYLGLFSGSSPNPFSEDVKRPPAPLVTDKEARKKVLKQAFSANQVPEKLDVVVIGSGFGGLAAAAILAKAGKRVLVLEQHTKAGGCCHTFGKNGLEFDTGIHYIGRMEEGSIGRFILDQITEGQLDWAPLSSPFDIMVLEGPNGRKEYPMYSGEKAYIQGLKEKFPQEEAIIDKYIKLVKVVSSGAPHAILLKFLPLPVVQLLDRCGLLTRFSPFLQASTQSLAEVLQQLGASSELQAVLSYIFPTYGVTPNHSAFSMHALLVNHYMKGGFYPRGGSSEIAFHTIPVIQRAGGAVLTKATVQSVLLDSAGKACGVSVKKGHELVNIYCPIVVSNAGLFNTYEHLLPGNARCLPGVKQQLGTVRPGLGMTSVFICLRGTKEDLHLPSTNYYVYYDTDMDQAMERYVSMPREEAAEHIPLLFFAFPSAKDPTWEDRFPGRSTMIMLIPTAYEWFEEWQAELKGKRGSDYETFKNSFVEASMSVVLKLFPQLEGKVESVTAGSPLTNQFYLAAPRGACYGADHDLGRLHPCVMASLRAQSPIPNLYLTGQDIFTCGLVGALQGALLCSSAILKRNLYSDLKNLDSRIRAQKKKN
Chain of UniProt Q8N0T1 (Q8N0T1 whole entry, looked up): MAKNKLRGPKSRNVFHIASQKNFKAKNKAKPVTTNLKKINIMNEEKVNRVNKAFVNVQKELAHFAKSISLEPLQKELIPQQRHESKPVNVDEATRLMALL
Chain of UniProt Q86UA6 (Q86UA6 whole entry, looked up): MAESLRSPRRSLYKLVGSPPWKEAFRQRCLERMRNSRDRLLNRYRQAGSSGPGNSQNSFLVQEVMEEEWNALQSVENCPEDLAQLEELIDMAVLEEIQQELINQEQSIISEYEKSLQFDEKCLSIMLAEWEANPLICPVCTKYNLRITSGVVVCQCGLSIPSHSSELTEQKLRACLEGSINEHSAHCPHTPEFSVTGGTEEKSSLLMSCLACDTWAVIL

Compound in the first assay: CCCCN(Cc1ccc(C(=O)NO)cc1)C(=O)Nc1ccccc1 [Nexturastat A]
Briefly: log2 fold change, soluble protein after heating vs DMSO (PISA); higher = thermal stabilisation; K562 cells, 10 uM, 30 min; active = over 0.2 and 3.5 SD of the protein, either way, in both replicates (recomputed). The essentials:
(§1)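 K562 cells at 2×10^6 cells/mL were treated with 10 μM compound for 30 min. Aliquots were heated for 3 min across 48°C-58°C, pooled, and extracted in PBS with 0.5% NP-40 at 4°C; soluble protein was the supernatant after 21,000xg for 90 min. Soluble protein was quantified by TMTpro 16plex LC-MS/MS with channel sums equalised, and reported as log2 fold change in thermal stability against DMSO controls, with values from duplicates.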
Turning to SCAMP2 (UniProt H3BUB6), the log2 fold change is 0.12.
With SCG3 (UniProt Q8WXD2), the log2 fold change was -0.071.
On to SAMD4B (UniProt Q5PRF9), for which the log2 fold change was 0.202.
The same measure, in the same setting: then SCAF8 isoform 2 (UniProt Q9UPN6), with 0.
As to RBM48 isoform 2 (UniProt Q5RL73), the log2 fold change is 0.04.
Consider SASH1 (UniProt O94885), for which the log2 fold change is 0.038.
On the same count and under the same terms, as for SCAMP2 (UniProt O15127), the figure is -0.061.
As to RBBP6 (UniProt Q7Z6E9), the log2 fold change is -0.051.
Regarding RAF1 isoform 2 (UniProt P04049), the log2 fold change was 0.077.
Take RPS6KA3 (UniProt P51812): the log2 fold change was 0.015.
In the case of RBM39 (UniProt Q14498), the log2 fold change is 0.043.
As to RPAIN isoform 8 (UniProt Q86UA6), the log2 fold change is -0.017.
The same measure, in the same setting: then RALY (UniProt Q9UKM9), with 0.358.
On to ROCK1 (UniProt Q13464), for which the log2 fold change was 0.093.
Consider RECQL (UniProt P46063), for which the log2 fold change was -0.002.
In the case of SH3GLB2 (UniProt Q9NR46), the log2 fold change was -0.064.
With RAB9A (UniProt P51151), the log2 fold change was 0.017.
On to SH2D1B (UniProt O14796), for which the log2 fold change was 0.143.
SLBP (UniProt Q14493): the log2 fold change was -0.218.
In the case of SERINC1 (UniProt Q9NRX5), the log2 fold change was 0.053.
The same measure, in the same setting: as for RAB3IL1 (UniProt E9PK89), the figure is -0.111; as for RAP2C (UniProt Q9Y3L5), 0; as for SCO2 (UniProt O43819), 0.269.
Turning to RETSAT (UniProt Q6NUM9), the log2 fold change was -0.003.
As for SEC31A (UniProt O94979), the log2 fold change was 0.102.
Consider RBIS (UniProt Q8N0T1), for which the log2 fold change was -0.012.
As for SLC12A9 (UniProt Q9BXP2), the log2 fold change is -0.008.
As for RNF167 (UniProt Q9H6Y7), the log2 fold change is -0.059.
RCOR1 (UniProt Q9UKL0): the log2 fold change was 0.054.
Turning to SEC24A (UniProt O95486), the log2 fold change is -0.04.

Compound in another assay: CCCS(=O)(=O)Nc1ccc(F)c(C(=O)c2c[nH]c3ncc(-c4ccc(Cl)cc4)cc23)c1F [vemurafenib]
Described as above. The essentials: as §1
Turning to SCAMP2 (UniProt H3BUB6), the log2 fold change is -0.266.
As to SIK3 (UniProt H0Y4E8), the log2 fold change is -0.08.
Same read-out and setting: then SCG3 (UniProt Q8WXD2), with 0.027; and RCOR3 isoform 3 (UniProt Q9P2K3), with 0.025.
Turning to SCAF8 isoform 2 (UniProt Q9UPN6), the log2 fold change was -0.001.
In the case of SASH1 (UniProt O94885), the log2 fold change is -0.043.
Same read-out and setting: as for SCAMP2 (UniProt O15127), the figure is 0.081; as for RBBP6 (UniProt Q7Z6E9), 0.008.
Consider RAF1 isoform 2 (UniProt P04049), for which the log2 fold change was 0.17.
Turning to RPS6KA3 (UniProt P51812), the log2 fold change was 0.001.
Regarding RBM39 (UniProt Q14498), the log2 fold change was 0.084.
RPAIN isoform 8 (UniProt Q86UA6): the log2 fold change was -0.062.
Same read-out and setting: then RALY (UniProt Q9UKM9), with -0.056.
Regarding ROCK1 (UniProt Q13464), the log2 fold change was 0.052.
For RECQL (UniProt P46063), the log2 fold change is -0.009.
For the target SH3GLB2 (UniProt Q9NR46), the log2 fold change was 0.058.
For RAB9A (UniProt P51151), the log2 fold change is -0.012.
In the case of RAD50, A0A494C0Y7, the log2 fold change is 0.045.
Turning to SH2D1B (UniProt O14796), the log2 fold change was 0.048.
For SLBP (UniProt Q14493), the log2 fold change was 0.028.
As to SERINC1 (UniProt Q9NRX5), the log2 fold change is -0.083.
Regarding RAB3IL1 (UniProt E9PK89), the log2 fold change is -0.08.
Regarding RAP2C (UniProt Q9Y3L5), the log2 fold change was 0.066.
SCO2 (UniProt O43819): the log2 fold change was 0.05.
Same read-out and setting: then RUFY3 isoform 3 (UniProt Q7L099), with -0.032; and RETSAT (UniProt Q6NUM9), with -0.03.
Regarding SEC31A (UniProt O94979), the log2 fold change is 0.054.
With RBIS (UniProt Q8N0T1), the log2 fold change was -0.002.
As to SLC12A9 (UniProt Q9BXP2), the log2 fold change is 0.017.
Consider RNF167 (UniProt Q9H6Y7), for which the log2 fold change was 0.031.
Regarding RCOR1 (UniProt Q9UKL0), the log2 fold change was 0.016.
Same read-out and setting: as for SEC24A (UniProt O95486), the figure is 0.023.

Compound in the next assay: CCCS(=O)(=O)Nc1ccc(F)c(C(=O)c2c[nH]c3ncc(Cl)cc23)c1F
The description is as above. In a few lines: as §1
As to SCAMP2 (UniProt H3BUB6), the log2 fold change is -0.335.
In the case of SIK3 (UniProt H0Y4E8), the log2 fold change is -0.076.
Regarding SCG3 (UniProt Q8WXD2), the log2 fold change is -0.041.
On to RCOR3 isoform 3 (UniProt Q9P2K3), for which the log2 fold change is 0.031.
As for SAMD4B (UniProt Q5PRF9), the log2 fold change is -0.132.
As to SCAF8 isoform 2 (UniProt Q9UPN6), the log2 fold change is 0.004.
As for RBM48 isoform 2 (UniProt Q5RL73), the log2 fold change was -0.011.
SASH1 (UniProt O94885): the log2 fold change is 0.097.
As for SCAMP2 (UniProt O15127), the log2 fold change is 0.043.
Same read-out and setting: as for RBBP6 (UniProt Q7Z6E9), the figure is 0.068; as for RAF1 isoform 2 (UniProt P04049), 0.438.
For the target RPS6KA3 (UniProt P51812), the log2 fold change was 0.016.
The same measure, in the same setting: then RBM39 (UniProt Q14498), with 0.083.
Regarding RPAIN isoform 8 (UniProt Q86UA6), the log2 fold change was 0.042.
On to RALY (UniProt Q9UKM9), for which the log2 fold change is 0.187.
As to ROCK1 (UniProt Q13464), the log2 fold change was 0.036.
Turning to RECQL (UniProt P46063), the log2 fold change is 0.063.
As for SH3GLB2 (UniProt Q9NR46), the log2 fold change is 0.058.
For RAB9A (UniProt P51151), the log2 fold change was -0.024.
For the target RAD50, A0A494C0Y7, the log2 fold change is 0.
Turning to SH2D1B (UniProt O14796), the log2 fold change is -0.135.
On to SLBP (UniProt Q14493), for which the log2 fold change is 0.057.
For the target SERINC1 (UniProt Q9NRX5), the log2 fold change is -0.018.
On to RAB3IL1 (UniProt E9PK89), for which the log2 fold change is -0.053.
Take RAP2C (UniProt Q9Y3L5): the log2 fold change was -0.13.
As to SCO2 (UniProt O43819), the log2 fold change is 0.029.
As for RUFY3 isoform 3 (UniProt Q7L099), the log2 fold change was -0.011.
On to RETSAT (UniProt Q6NUM9), for which the log2 fold change was -0.077.
Still for that read-out and setting: as for SEC31A (UniProt O94979), the figure is 0.064.
Consider RBIS (UniProt Q8N0T1), for which the log2 fold change was -0.063.
As for SLC12A9 (UniProt Q9BXP2), the log2 fold change is -0.012.
Turning to RNF167 (UniProt Q9H6Y7), the log2 fold change was -0.06.
Turning to RCOR1 (UniProt Q9UKL0), the log2 fold change is 0.029.
The same measure, in the same setting: then SEC24A (UniProt O95486), with 0.051.
